Assay outcomes as filed in PubChem.
DSG3 Ab inh: inhibitors of pemphigus antibody binding to DSG3, primary screen, biochemical, bead-based, flow cytometry, scFv-GFP. AID 588358, 2011. binding (percent of control), % at 10 µM. DSG3-coupled beads, scFv-anti-DSG3-GFP binding; active compounds read low. actives 0.48% (n = 310,000);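 active = binding more than 3 SD below its plate's average and above zero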;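 note: hits lower antibody fragment binding to DSG3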
Target sequence (P32926 whole entry, looked up, the tested form may be a part): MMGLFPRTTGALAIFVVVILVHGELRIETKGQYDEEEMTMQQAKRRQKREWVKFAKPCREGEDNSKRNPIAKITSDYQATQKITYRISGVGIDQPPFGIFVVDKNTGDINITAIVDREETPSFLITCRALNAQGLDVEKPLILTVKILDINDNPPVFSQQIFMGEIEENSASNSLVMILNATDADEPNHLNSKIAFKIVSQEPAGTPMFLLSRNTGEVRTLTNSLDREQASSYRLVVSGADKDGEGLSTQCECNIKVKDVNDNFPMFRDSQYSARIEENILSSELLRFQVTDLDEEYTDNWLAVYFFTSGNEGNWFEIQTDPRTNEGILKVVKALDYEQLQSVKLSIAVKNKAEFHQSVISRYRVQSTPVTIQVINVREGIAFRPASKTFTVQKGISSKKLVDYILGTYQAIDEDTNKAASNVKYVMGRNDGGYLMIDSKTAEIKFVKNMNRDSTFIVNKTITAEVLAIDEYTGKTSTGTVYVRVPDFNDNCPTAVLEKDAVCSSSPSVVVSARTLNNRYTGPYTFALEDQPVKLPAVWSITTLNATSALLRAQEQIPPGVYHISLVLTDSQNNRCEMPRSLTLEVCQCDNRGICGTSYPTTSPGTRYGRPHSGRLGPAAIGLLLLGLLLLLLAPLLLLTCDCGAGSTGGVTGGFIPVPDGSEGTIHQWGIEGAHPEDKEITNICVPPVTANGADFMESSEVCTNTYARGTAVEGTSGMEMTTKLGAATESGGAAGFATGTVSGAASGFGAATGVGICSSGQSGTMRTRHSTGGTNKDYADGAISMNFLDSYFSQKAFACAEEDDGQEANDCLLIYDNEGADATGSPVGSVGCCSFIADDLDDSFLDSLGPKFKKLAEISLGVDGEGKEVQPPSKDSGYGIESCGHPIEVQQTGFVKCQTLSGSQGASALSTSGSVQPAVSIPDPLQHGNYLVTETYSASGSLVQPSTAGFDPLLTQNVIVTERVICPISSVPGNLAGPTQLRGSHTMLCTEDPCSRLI
rCAG binder: binders of r(CAG) RNA repeats, primary screen, biochemical, fluorescence; AID 651821, 2012; inhibition, % at 3 µM; r(CAG) RNA repeat, TO-PRO-1 dye displacement fluorescence; actives 1.3% (n = 370,000);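 active = inhibition above the plate cutoff, the mean of all test compounds on that plate plus 3 SD, cut at about 35% in these data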;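 note: 0% = DMSO alone and 100% = 100 µM mitoxantrone as full dye displacement; higher means more dye released from RNA so lower well fluorescence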
DAGLB inhibitor: DAGLB lipase inhibitors, primary screen, biochemical, fluorescence, HTS | Diacylglycerol lipase-beta (Homo sapiens), Q8NCG7 | HEK293T DAGLB membrane lysate, EnzChek fluorogenic substrate | inhibition, % at 5.17 µM | actives 0.059% (n = 340,000); in the data active = inhibition above about 34%;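 note: 0% = enzyme with vehicle and 100% = wells lacking enzyme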
MsrA inh: bovine MsrA enzyme inhibitors, primary screen, biochemical, absorbance, HTS; actives 0.75% (n = 360,000); purified bovine MsrA, absorbance read-out; AID 651718, 2012; Methionine sulfoxide reductase A (Bos taurus); inhibition, % at 15.5 µM; in the data active = inhibition above about 4.5%;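 note: 0% = vehicle wells with enzyme and 100% = reference inhibitor wells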
bovine MsrA act: bovine MsrA enzyme activators, primary screen, biochemical, absorbance, HTS; purified bovine MsrA, absorbance read-out; AID 602163, 2012; activation, % at 10.6 µM; actives 0.3% (n = 360,000); in the data active = activation above about 7.5%;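 note: 0% = vehicle and 100% = reference activator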
NadD inh: inhibitors of S. aureus NadD, primary screen, biochemical, colorimetric, uHTS; AID 602399, 2012; actives 0.78% (n = 360,000); Nicotinate-nucleotide adenylyltransferase NadD (Staphylococcus aureus N315); inhibition, % at 20 µM; purified NadD enzyme, colorimetric absorbance read-out; in the data active = inhibition above about 26%
rCAG binder conf: small molecules binding CAG repeat RNA – biochemical, fluorescence, confirmation; shares compounds with rCAG binder; r(CAG) RNA repeat, TO-PRO-1 dye displacement fluorescence; inhibition, % at 3 µM; actives 70% (n = 4,300); AID 652065, 2013;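 active = inhibition above a per-plate cutoff, the mean inhibition of sample wells plus 3 SD, cut at about 35% in these data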;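 note: loss of TO-PRO-1 fluorescence as compound displaces dye from 1x1 AA loop RNA; 0% = DMSO only wells and 100% = 100 µM mitoxantrone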
dCAG dye counter: displacement of TO-PRO-1 from CAG DNA duplex, counter-screen for rCAG RNA repeat binder project, biochemical, fluorescence, TO-PRO-1 dye, d(CAG) DNA oligo. shares compounds with rCAG binder. d(CAG) DNA oligo TO-PRO-1 dye displacement. inhibition, % at 3 µM. actives 94% (n = 4,300). AID 652068, 2013;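 active = inhibition above its plate's cutoff, the mean test-well inhibition plus 3 SD, cut at about 4.8% in these data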;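 note: 0% = DNA dye mix with DMSO and 100% = 100 µM mitoxantrone; hits displace the dye from DNA and so lower well fluorescence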
DNA CAG DR: inhibitors of DNA CAG/GTC TO-PRO-1 complex, dose response, counter-screen for rCAG RNA repeat binder project, biochemical, fluorescence, TO-PRO-1 dye | shares compounds with rCAG binder | DNA CAG/GTC duplex TO-PRO-1 dye displacement fluorescence | IC50, µM | actives 20% (n = 250) | AID 686960, 2013; in the data active = IC50 below about 10 µM
The depositor's hits bear a star; . = no result given. A selection: hits, their analogues and other compounds. The true share with any hit is near 3.2%.

SMILES | DSG3 Ab inh | rCAG binder | DAGLB inhibitor | MsrA inh | bovine MsrA act | NadD inh | rCAG binder conf | dCAG dye counter | others
O=C(NNS(=O)(=O)c1ccccc1[N+](=O)[O-])c1cc2ccccc2cc1O | 103 | 36* | 7 | 0 | -2 | 4 | 18 | 7.6*
CCc1cc(=O)n2[nH]c(C)c(-c3ccc(OC)cc3)c2n1 | 117 | 0 | -1 | 0 | -2 | 2 | . | .
Cc1c(Cc2ccccc2)c(=O)oc2c(C)c(OC(C)C(=O)N[C@@H](Cc3ccccc3)C(=O)O)ccc12 (stereo partly specified) | 97 | 48* | 6 | 2 | -4 | 2 | 61* | 23*
NC(=O)Nn1c(CCC(=O)O)ccc1-c1ccc(Cl)cc1 | 90 | -1 | 1 | -1 | -2 | -1 | . | .
CCOc1ncccc1C(=O)Nc1ccc(S(=O)(=O)Nc2nccs2)cc1 | 100 | 26 | 0 | 1 | -2 | -5 | . | .
Cc1ccc(S(=O)(=O)N2[C@@H](c3ccc(Cl)cc3)C(C(=O)O)=CC[C@H]2c2ccc(Cl)c(Cl)c2)cc1 | 97 | 86* | 5 | -1 | 0 | 8 | 86* | 59*
Cn1c(SCC(=O)Nc2ccc(C(=O)O)cc2)nnc1-c1ccccn1 | . | 1 | . | . | . | . | . | .
COC(=O)[C@@]12CCCCN1[C@H](c1ccc(-c3cc(C(C)=O)cs3)cc1)[C@H]1C(=O)N(C)C(=O)[C@H]12 | 108 | 1 | 1 | -1 | -2 | -2 | . | .
Cc1ccc(NC(=O)Nc2nc(-c3ccc(C)s3)cs2)cc1 | 101 | 52* | -2 | 0 | -3 | 0 | 17 | 21*
COc1ccccc1NC(=O)C1=C(C)N(c2ccccc2)C(=S)NC1c1cccc(C(F)(F)F)c1 (stereo unspecified) | 102 | -3 | -5 | 2 | -3 | 4 | . | .
Nc1[nH]c(C(=O)c2ccc(Br)cc2)c(-c2ccc(Br)cc2)c1C(=O)NCc1ccc(-c2ccccc2)cc1 | . | 16 | . | 0 | . | . | . | .
O=C(O)[C@H]1CCCN1C(=O)c1ccccc1N1C(=O)[C@@H]2Cc3c([nH]c4ccccc34)C(c3cccc(Cl)c3)N2C1=O (stereo partly specified) | . | 39* | 2 | 2 | -2 | 15 | 65* | 22*
O=C(Cc1csc(NC(=O)Nc2cccc(Cl)c2)n1)NCc1ccccn1 | 103 | 39* | 1 | 1 | -1 | 2 | 15 | 14*
CCOc1ccc(-n2c(SCC(=O)Nc3ccc(S(=O)(=O)Nc4cc(C)nc(C)n4)cc3)nnc2-c2ccc(C)cc2)cc1 | . | 52* | . | . | . | . | 58* | 18*
CC[n+]1c(/C=C/N(C)c2ccccc2)oc2ccc(F)cc21 | 270 | -9 | -2 | 3 | -7 | 0 | . | .
C=CCNC(=O)CSc1nc2c(c(=O)[nH]1)CCCC2 | . | 4 | . | . | . | . | . | .
COC(=O)[C@H](CC(C)C)N1Cc2nnn(CC3CCCCC3)c2-c2cc(F)ccc2S1(=O)=O | . | 4 | . | . | . | . | . | .
COC(=O)Cc1cc(=O)n2[nH]c(C)cc2n1 | 100 | 3 | -1 | 0 | -1 | 0 | . | .
CC(=O)Nc1cccc(C(=O)/C=C/c2ccco2)c1 | 99 | 13 | 0 | 2 | -4 | 0 | . | .
CCOc1ccc(-c2cccc(NS(=O)(=O)c3ccccc3[N+](=O)[O-])c2)nn1 | 98 | 35* | 1 | 1 | -1 | 3 | 21 | 8.5*
Cc1cc(C(C)(C)C)cc(S(=O)(=O)Nc2ccc(O)c(C(=O)O)c2)c1C | 93 | 57* | 6 | 0 | -2 | -3 | 23 | 5.3*
Cc1cc(C)cc(NC(=S)N(Cc2ccc(Br)cc2)Cc2ccc(C(=O)O)cc2)c1 | 99 | 65* | 3 | 0 | -8 | 9 | 68* | 27*
CCC(=O)N1CCc2cc(Br)c(S(=O)(=O)N3CCC(C(=O)NC(C)(C)C)CC3)cc21 | . | 2 | . | . | . | . | . | .
Nc1cc(=O)[nH]c(SCC(=O)N2CCN(S(=O)(=O)c3ccc4ccccc4c3)CC2)n1 | 104 | 21 | 1 | 1 | 0 | 11 | . | .
CC(C)(C)c1ccc(-c2c(C(=O)O)c(C(=O)O)c3n2CSC3)cc1 | 98 | 49* | 12 | 0 | -3 | -1 | 41* | 8.4*
SMILES | DSG3 Ab inh | rCAG binder | DAGLB inhibitor | MsrA inh | bovine MsrA act | NadD inh | rCAG binder conf | dCAG dye counter | others
CN(NC1OC(=O)c2ccccc21)c1ccc(Cl)cc1[N+](=O)[O-] (stereo unspecified) | . | 20 | 16 | 3 | -4 | -1 | . | .
Cc1nc2c(C(=O)NCCc3ccccc3Cl)c[nH]n2c(=O)c1Cl | 140 | 71* | 10 | 0 | -5 | 23 | 74* | 33* | DNA CAG DR=4.5*
CC1(C(=O)NS(=O)(=O)C2CC2)CCCN(C(=O)COCc2ccccc2)C1 (stereo unspecified) | . | 4 | . | 1 | -2 | 0 | . | .
COc1ccc([C@@H]2CC=C(C(=O)O)[C@H](c3ccccc3F)N2S(=O)(=O)c2ccc(C)cc2)cc1OC | 90 | 32 | 0 | 2 | -2 | -1 | . | .
CO[C@@H]1[C@@H](OC(N)=O)[C@@H](O)[C@H](Oc2ccc3c(O)c(NC(=O)c4ccc(O)c(CC=C(C)C)c4)c(=O)oc3c2C)OC1(C)C | . | 50* | . | 1 | -9 | 2 | 56* | 26*
CCOc1ccc(-n2c(SCC(=O)Nc3ccc(S(=O)(=O)Nc4cc(C)nc(C)n4)cc3)nnc2-c2cccc(C)c2)cc1 | . | 47* | . | . | . | . | 47* | 16*
Cc1cccc(OCCCC(=O)Nc2ccc(S(=O)(=O)Nc3onc(C)c3C)cc2)c1C | . | 59* | 8 | -1 | -2 | 2 | 32 | 8.5*
O=C(NCCc1ccccc1)C1Cc2c(-c3ccc4c(c3)OCO4)ccnc2O1 (stereo unspecified) | . | 1 | . | -1 | -1 | -2 | . | .
Cc1cc(C)n2c(SC/C(O)=C(\C#N)c3nc4ccccc4[nH]3)nnc2n1 | 119 | 37* | 1 | 4 | -11 | 25 | 37* | 17*
O=C(COC(=O)c1ccco1)Nc1nc2ccccc2s1 | 103 | 6 | 7 | -1 | 0 | -3 | . | .
COC(=O)c1ccc(N2NC(=O)/C(=C/c3cc(OC)c(O)c(OC)c3)C2=O)cc1 | 101 | 42* | 6 | 1 | -3 | -2 | 15 | 4.6*
CC1(C(=O)NS(=O)(=O)c2ccc(Cl)s2)CCN1C(=O)Cc1ccc(Cl)cc1Cl (stereo unspecified) | . | 40* | . | -1 | -7 | -5 | 40* | 11*
O=C(N/N=C/c1ccccc1)c1cc(=O)[nH]c2ccccc12 | 101 | 2 | 2 | 1 | -11 | 0 | . | .
